Activity calls are given as the source filed them.
Legend:
[1] = system: PRMT1 (protein arginine N-methyltransferase 1); assay: small molecules binding arginine methyltransferase PRMT1 – biochemical, small-molecule microarray, 635 nm fluorescence, primary screen (AID 1088); settings: higher = more signal;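 note: binding of Prmt1 protein to compounds spotted on small-molecule microarray slides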
[2] = growth effects on S. cerevisiae YJM789 – YJM789 clinical isolate, OD600, 24 h, basal, primary screen (AID 1089); settings: higher = more signal, called active from +8 up or from −8 down;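 note: growth of clinical yeast isolate S. cerevisiae YJM 789 seeded 1000 cells per well; test concentration not given here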
[3] = S. pombe growth modifiers, basal conditions – strain 972, OD600, 24 h, no modulator, primary screen (AID 1090);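 note: basal condition with compound alone and no growth modifier present; test concentration not given here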; settings: S. pombe 972 growth, higher = more signal, called active from +8 up or from −8 down
[4] = budding yeast growth modifiers under rapamycin – strain BY4716, OD600, 96 h, primary screen (AID 1091); note: test concentration not given here; settings: S. cerevisiae BY4716 + rapamycin, higher = more signal, called active from +8 up or from −8 down
[5] = target: Torsin-1A-interacting protein 2 (Homo sapiens) (UniProt Q8NFQ8); assay: small molecules binding lysate-expressed LULL1 – cell lysate, human LULL1 lysate, 635/667 nm fluorescence, primary screen (AID 1092); settings: small-molecule microarray, hLULL1 lysate binding, 635 nm fluorescence; higher = more signal;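 note: probe is lysate of COS7 cells overexpressing human LULL1; score merges per-feature 667 nm fluorescence with signal-to-noise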
Torsin-1A-interacting protein 2 (Homo sapiens), sequence (Q8NFQ8 whole entry, looked up): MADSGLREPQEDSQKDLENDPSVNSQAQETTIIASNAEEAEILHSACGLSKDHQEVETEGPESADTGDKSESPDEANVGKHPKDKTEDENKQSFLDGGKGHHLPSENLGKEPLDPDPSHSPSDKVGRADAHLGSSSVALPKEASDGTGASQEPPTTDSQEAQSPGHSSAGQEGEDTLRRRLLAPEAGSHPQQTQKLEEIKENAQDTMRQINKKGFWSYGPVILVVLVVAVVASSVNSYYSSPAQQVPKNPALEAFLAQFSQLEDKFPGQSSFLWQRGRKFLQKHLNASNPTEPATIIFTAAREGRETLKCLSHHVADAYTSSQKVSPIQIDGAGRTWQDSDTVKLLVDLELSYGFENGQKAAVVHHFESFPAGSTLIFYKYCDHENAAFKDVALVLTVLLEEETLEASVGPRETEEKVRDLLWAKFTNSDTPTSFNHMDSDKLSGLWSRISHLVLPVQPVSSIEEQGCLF

[6] = optical density change of DRC41 E. coli – strain DRC41, OD650, 24 h, E. coli filamentation project, primary screen (AID 1093);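 note: MC1000 strain lacking acrAB efflux and sulA so SOS filamentation is blocked; test concentration not given here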; settings: E. coli DRC41 growth, higher = more signal, called active from +8 up or from −8 down
[7] = probe aLefty2 binding to arrayed compounds – biochemical, biotinylated probe, 635/667 nm fluorescence, primary screen (AID 1094); settings: small-molecule microarray, higher = more signal;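 note: score merges spot fluorescence near 667 nm with spot signal-to-noise ratio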
[8] = system: Noggin (protein binding on small-molecule microarray); assay: small molecules binding Noggin protein – biochemical, 635/667 nm fluorescence, primary screen (AID 1095); settings: 635 nm fluorescence, higher = more signal;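 note: score merges 667 nm feature fluorescence with signal to noise over triplicate slides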
[9] = target: Neurogenic locus notch homolog protein 3 (Homo sapiens) (UniProt Q9UM47); assay: small molecules binding NOTCH3 protein – biochemical, 635/667 nm fluorescence, primary screen (AID 1096); settings: small-molecule microarray, 635 nm fluorescence, higher = more signal
Neurogenic locus notch homolog protein 3 (Homo sapiens), sequence (Q9UM47 whole entry, looked up): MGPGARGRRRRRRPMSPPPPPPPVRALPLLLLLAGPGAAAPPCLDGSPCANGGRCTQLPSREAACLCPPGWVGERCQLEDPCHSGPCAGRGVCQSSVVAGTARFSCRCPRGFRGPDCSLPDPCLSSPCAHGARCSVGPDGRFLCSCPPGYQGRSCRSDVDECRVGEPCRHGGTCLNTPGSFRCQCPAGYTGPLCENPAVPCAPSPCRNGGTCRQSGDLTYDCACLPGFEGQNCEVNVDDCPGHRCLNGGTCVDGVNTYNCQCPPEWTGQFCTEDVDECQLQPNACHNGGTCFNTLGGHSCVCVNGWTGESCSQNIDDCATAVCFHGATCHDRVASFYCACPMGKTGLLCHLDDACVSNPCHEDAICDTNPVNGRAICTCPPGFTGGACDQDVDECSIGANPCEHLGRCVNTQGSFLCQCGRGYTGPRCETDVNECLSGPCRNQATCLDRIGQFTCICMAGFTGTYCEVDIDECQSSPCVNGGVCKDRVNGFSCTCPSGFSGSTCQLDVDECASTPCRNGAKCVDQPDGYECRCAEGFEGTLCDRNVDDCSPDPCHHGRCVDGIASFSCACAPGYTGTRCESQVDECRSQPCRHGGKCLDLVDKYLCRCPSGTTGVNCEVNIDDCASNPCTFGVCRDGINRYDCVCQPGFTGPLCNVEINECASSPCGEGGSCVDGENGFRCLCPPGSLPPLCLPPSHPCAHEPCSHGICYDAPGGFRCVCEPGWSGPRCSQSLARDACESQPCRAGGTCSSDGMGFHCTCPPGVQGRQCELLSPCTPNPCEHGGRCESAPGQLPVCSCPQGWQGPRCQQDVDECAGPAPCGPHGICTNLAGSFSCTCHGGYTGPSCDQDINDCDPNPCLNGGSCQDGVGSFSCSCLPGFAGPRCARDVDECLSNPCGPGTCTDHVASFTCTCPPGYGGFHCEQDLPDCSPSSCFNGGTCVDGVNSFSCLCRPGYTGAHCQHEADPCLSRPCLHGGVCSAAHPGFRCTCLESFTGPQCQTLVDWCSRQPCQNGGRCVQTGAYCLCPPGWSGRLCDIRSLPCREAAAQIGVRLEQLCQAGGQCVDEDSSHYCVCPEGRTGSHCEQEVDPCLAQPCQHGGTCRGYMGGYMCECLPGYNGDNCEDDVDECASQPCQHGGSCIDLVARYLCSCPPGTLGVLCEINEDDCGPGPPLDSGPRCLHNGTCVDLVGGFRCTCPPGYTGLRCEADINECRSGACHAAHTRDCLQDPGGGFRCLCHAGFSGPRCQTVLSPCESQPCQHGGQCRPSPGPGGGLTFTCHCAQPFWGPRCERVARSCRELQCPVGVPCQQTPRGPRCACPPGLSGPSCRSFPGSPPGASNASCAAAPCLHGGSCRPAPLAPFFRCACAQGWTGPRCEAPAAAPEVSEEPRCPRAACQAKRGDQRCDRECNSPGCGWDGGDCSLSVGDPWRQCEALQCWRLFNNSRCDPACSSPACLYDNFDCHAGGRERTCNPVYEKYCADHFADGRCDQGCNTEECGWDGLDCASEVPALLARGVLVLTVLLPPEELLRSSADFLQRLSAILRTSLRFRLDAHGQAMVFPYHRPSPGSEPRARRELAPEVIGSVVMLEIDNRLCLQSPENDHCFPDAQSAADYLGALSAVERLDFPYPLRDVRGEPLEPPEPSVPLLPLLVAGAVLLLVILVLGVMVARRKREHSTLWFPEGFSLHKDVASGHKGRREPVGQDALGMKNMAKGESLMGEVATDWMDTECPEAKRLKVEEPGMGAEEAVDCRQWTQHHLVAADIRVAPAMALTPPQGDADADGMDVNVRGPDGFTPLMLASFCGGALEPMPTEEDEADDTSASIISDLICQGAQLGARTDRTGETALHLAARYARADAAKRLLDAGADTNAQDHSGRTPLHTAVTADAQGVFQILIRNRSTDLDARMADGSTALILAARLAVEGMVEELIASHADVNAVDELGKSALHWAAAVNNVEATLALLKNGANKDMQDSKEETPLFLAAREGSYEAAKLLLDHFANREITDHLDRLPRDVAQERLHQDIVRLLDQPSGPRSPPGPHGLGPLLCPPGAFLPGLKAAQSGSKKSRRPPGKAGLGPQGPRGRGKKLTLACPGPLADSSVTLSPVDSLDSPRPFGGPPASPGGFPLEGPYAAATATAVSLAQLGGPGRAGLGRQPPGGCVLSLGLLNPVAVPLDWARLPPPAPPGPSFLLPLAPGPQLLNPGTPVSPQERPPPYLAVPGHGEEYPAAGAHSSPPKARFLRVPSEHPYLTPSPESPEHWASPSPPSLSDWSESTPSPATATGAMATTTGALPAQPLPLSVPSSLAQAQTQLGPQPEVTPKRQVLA

[10] = probe aEGFR binding to arrayed compounds – biochemical, biotinylated probe, 635/667 nm fluorescence, primary screen (AID 1097); settings: small-molecule microarray, higher = more signal;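 note: probe is a biotinylated anti-EGFR antibody binding compounds printed on slides; score combines fluorescence near 667 nm and signal to noise of each spot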
[11] = system: Plasmodium falciparum Sir2 (PF13_0152, Sir2A); assay: Plasmodium falciparum Sir2A binding compounds – biochemical, small-molecule microarray, 635 nm fluorescence, primary screen (AID 1098); settings: fluorescence 635 nm, higher = more signal;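 note: score merges spot fluorescence intensity with its signal-to-noise ratio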
[12] = probe aDKK1 binding to arrayed compounds – biochemical, biotinylated probe, 635/667 nm fluorescence, primary screen (AID 1099); settings: small-molecule microarray, higher = more signal;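 note: score merges 667nm spot fluorescence with signal to noise across triplicate slides; reference of the scale not given here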
[13] = probe aCHRDL2 binding to arrayed compounds – biochemical, biotinylated probe, 635/667 nm fluorescence, primary screen (AID 1100); settings: small-molecule microarray, higher = more signal
[14] = change in splice reporter luminescence, either direction, cell-based, HEK293, spliceosome inhibition project, primary screen (AID 1101); settings: HEK293 splicing luciferase reporter, 24 h, higher = more signal, called active from +8 up or from −8 down;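 note: HEK293 cells carrying a splicing-competent luciferase reporter gene; test concentration not given here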
[15] = target: Fibroblast growth factor 10 (Homo sapiens) (UniProt O15520); assay: compounds binding fibroblast growth factor 10 – biochemical, small-molecule microarray, 635 nm fluorescence, primary screen (AID 1102); settings: FGF10 binding, fluorescence 635 nm, higher = more signal
Fibroblast growth factor 10 (Homo sapiens), sequence (O15520 whole entry, looked up): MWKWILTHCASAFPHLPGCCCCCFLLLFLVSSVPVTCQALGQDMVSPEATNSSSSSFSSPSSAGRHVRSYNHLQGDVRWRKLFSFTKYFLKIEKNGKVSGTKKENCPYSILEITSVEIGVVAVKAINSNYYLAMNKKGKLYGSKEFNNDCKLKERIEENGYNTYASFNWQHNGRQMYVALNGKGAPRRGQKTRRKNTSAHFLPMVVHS

[16] = system: glycogen synthase kinase-3 (GSK3A per assay name; protocol says GSK3B); assay: compounds binding glycogen synthase kinase-3 – biochemical, small-molecule microarray, 635 nm fluorescence, GSK3A, primary screen (AID 1103); settings: fluorescence 635 nm, higher = more signal; note: the record names both GSK3A and GSK3B
[17] = target: Epidermal growth factor receptor (Homo sapiens) (UniProt P00533); assay: compounds binding epidermal growth factor receptor – biochemical, small-molecule microarray, 635 nm fluorescence, primary screen (AID 1104); settings: EGFR binding, higher = more signal;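 note: score merges 667 nm emission intensity with spot signal to noise over triplicate slides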
Epidermal growth factor receptor (Homo sapiens), sequence (P00533 whole entry, looked up): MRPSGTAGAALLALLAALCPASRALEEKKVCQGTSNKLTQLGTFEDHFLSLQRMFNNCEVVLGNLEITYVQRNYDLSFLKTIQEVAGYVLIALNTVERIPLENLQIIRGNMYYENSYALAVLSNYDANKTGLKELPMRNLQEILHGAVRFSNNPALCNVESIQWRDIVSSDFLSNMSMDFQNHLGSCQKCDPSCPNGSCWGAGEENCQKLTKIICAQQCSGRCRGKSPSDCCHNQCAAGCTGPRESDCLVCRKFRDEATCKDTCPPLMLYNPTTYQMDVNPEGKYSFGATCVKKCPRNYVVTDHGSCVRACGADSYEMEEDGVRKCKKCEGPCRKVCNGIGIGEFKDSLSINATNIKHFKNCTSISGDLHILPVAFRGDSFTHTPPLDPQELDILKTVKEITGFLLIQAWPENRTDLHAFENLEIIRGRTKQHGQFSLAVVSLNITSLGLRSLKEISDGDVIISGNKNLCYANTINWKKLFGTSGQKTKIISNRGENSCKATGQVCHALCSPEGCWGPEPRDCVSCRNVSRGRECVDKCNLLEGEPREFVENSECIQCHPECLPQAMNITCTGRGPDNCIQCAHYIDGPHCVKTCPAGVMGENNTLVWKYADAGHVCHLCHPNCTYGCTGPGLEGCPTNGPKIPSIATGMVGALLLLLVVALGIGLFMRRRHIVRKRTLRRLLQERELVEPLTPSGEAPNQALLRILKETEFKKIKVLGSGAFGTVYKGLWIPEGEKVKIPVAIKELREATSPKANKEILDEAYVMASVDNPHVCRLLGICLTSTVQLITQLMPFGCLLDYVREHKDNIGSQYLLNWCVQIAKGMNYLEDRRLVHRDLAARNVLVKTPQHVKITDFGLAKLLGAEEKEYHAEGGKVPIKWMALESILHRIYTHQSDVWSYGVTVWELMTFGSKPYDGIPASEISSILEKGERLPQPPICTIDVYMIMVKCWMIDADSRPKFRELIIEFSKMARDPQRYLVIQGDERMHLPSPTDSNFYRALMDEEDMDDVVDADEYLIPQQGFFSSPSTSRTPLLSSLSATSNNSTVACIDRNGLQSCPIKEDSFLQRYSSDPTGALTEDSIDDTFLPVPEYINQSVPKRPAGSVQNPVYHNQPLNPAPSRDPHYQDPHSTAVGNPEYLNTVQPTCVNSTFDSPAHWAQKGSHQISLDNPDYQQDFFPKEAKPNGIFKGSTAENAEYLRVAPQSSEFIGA

[18] = target: Follistatin-related protein 3 (Homo sapiens) (UniProt O95633); assay: compounds binding follistatin-related protein 3 – biochemical, small-molecule microarray, 635 nm fluorescence, primary screen (AID 1105); settings: FSTL3 binding, higher = more signal;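 note: score merges emission near 667 nm and signal to noise per printed spot across three slides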
Follistatin-related protein 3 (Homo sapiens), sequence (O95633 whole entry, looked up): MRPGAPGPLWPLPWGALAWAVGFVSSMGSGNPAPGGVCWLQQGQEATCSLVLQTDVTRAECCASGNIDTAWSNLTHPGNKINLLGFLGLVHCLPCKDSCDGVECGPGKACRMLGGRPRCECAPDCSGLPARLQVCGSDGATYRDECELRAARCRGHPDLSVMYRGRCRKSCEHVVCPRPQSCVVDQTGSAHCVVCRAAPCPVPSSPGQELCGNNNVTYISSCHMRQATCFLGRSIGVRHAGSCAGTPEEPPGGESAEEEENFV

[19] = target: Dickkopf-related protein 1 (Homo sapiens) (UniProt O94907); assay: small molecules binding DKK1 protein – biochemical, small-molecule microarray, 635 nm fluorescence scan, primary screen (AID 1106); settings: higher = more signal;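 note: score merges emission near 667 nm with signal to noise over three replicate slides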
Dickkopf-related protein 1 (Homo sapiens), sequence (O94907 whole entry, looked up): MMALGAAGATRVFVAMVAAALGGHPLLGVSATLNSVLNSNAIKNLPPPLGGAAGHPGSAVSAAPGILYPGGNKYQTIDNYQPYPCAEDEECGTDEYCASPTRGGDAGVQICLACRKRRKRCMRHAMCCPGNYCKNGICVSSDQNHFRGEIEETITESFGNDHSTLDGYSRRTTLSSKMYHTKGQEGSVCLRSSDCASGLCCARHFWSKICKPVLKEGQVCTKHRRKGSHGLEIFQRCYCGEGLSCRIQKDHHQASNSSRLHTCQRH

[20] = system: Inhibin beta A chain (activin A); assay: small molecules binding activin A – biochemical, small-molecule microarray, 635 nm fluorescence scan, primary screen (AID 1107); settings: INHBA, higher = more signal;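 note: mouse activin A protein probed at 4.33 µg/mL on printed slides; score merges bound-protein fluorescence near 667 nm with spot signal-to-noise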

| SMILES | composite z-score [1] | z-score [2] | z-score [3] | z-score [4] | composite z-score [5] | z-score [6] | composite z-score [7] | composite z-score [8] | composite z-score [9] | composite z-score [10] | composite z-score [11] | composite z-score [12] | composite z-score [13] | z-score [14] | composite z-score [15] | composite z-score [16] | composite z-score [17] | composite z-score [18] | composite z-score [19] | composite z-score [20] |
| --- | --- | --- | --- | --- | --- | --- | --- | --- | --- | --- | --- | --- | --- | --- | --- | --- | --- | --- | --- | --- |
| CO[C@@H]1COC(=O)[C@H](CCSC)NC(=O)CC=C[C@@H](C)COC(=O)CCC[C@H]1C | 1.55 | -1.16 (inactive) | 0.583 (inactive) | -1.25 (inactive) | -0.86 | -0.0886 (inactive) | -0.0225 | 1.82 | 0.249 | 0.232 | 0.919 | -0.374 | -1.25 | -0.433 (inactive) | 0.399 | 1.26 | 1.03 | 1.03 | 2.36 | -1.51 |
| O=C1[C@H]2[C@H]3[C@H](O)[C@H](O)CC(=NOCc4ccccc4)[C@@H]3CC[C@H]2C(=O)N1Cc1ccc2c(c1)OCO2 | 0.231 | -0.559 (inactive) | 0.437 (inactive) | -0.789 (inactive) | 0.664 | 1.1 (inactive) | -0.17 | 0.297 | 0.428 | 0.0761 | 0.0183 | -0.225 | -0.453 | 0.631 (inactive) | 0.32 | -0.0163 | 0.317 | 0.517 | 0.472 | 0.45 |
| Cc1ccc(S(=O)(=O)NC(CCc2ccccc2)CC(=O)C(C)(C)C)cc1 (stereo not given) | 1.09 | -1.18 (inactive) | -1.76 (inactive) | 0.269 (inactive) | 0.69 | 0.361 (inactive) | 0.422 | 0.409 | 1.14 | 0.045 | 0.491 | -0.32 | -0.459 | -0.327 (inactive) | 0.465 | 0.667 | 0.589 | 0.758 | 0.661 | -0.114 |
| C#CCCCON=C1C[C@@H](O)[C@@H](O)[C@@H]2[C@@H]3C(=O)N(C(C)(C)C)C(=O)[C@@H]3CC[C@H]12 | -0.872 | -0.234 (inactive) | -0.401 (inactive) | -0.0894 (inactive) | -0.0077 | 0.216 (inactive) | 0.599 | -0.532 | -0.326 | 0.113 | 0.115 | 0.765 | 1.24 | 0.233 (inactive) | -0.165 | -0.656 | -0.0084 | -0.866 | -0.996 | 0.615 |
| CC(=O)O[C@H]1C2=CO[C@H](C)[C@H]3[C@H]4C5=C([C@H](O)[C@H]6O[C@H]6C5=O)[C@H](OC4C)[C@@]23C(=O)[C@@H]2O[C@@H]21 (stereo not given in full) | 0.593 | 0.116 (inactive) | 0.197 (inactive) | 0.0253 (inactive) | 0.946 | -0.681 (inactive) | -0.299 | 0.433 | 0.392 | -0.0047 | 1.74 | -0.238 | -0.647 | -4.6 (inactive) | 0.916 | -0.0987 | -0.121 | 0.0068 | 0.538 | 0.528 |
| CC(C)CON=C1C[C@@H](O)[C@@H](O)[C@@H]2[C@@H]3C(=O)N(Cc4ccc5c(c4)OCO5)C(=O)[C@@H]3CC[C@H]12 | 1.31 | 0.306 (inactive) | 0.754 (inactive) | 0.329 (inactive) | 2.33 | 0.396 (inactive) | -0.2 | 1.38 | 0.846 | -0.0697 | 0.191 | -0.222 | -0.608 | 0.31 (inactive) | 1.14 | 0.589 | 0.216 | 0.671 | 0.178 | -0.374 |
| COC(=O)CC=C[C@@H](C)[C@@H]1C=C[C@H](O)[C@@H](CO)O1 | -0.266 | 0.773 (inactive) | 1.08 (inactive) | 0.531 (inactive) | 0.296 | 0.426 (inactive) | -0.177 | 0.381 | 0.601 | -0.338 | 0.146 | -0.0367 | -0.48 | -0.593 (inactive) | 0.666 | 0.753 | 0.369 | 0.559 | 1.15 | 0.165 |
| CO[C@@H]1COC(=O)CC=C[C@@H](C)[C@@H]2C=C[C@H](O)[C@@H](COC(=O)CC=C[C@H]1C)O2 | 1.56 | -0.48 (inactive) | -0.636 (inactive) | -0.922 (inactive) | -0.664 | 0.713 (inactive) | -0.123 | 1.47 | 0.276 | 0.0651 | 0.643 | -0.438 | -1.25 | -0.383 (inactive) | 0.602 | 1.02 | 1.2 | 1.52 | 1.66 | 1.73 |
| CCOC(=O)NN=C1C[C@@H](O)[C@@H](O)[C@@H]2[C@@H]3C(=O)N(c4ccc(F)cc4F)C(=O)[C@@H]3CC[C@@H]12 | -0.009 | 0.517 (inactive) | 0.733 (inactive) | -0.0512 (inactive) | 0.0129 | 0.783 (inactive) | -0.0347 | 0.139 | 0.578 | -0.124 | 0.468 | -0.132 | -0.364 | 0.428 (inactive) | 0.478 | 0.364 | 0.527 | 0.659 | 0.462 | 0.18 |
| CCOC(=O)C1=NO[C@@]2(C=C(Br)C3(OCCCO3)[C@H]3O[C@H]32)C1 | -0.481 | 0.74 (inactive) | 0.664 (inactive) | -0.291 (inactive) | 0.0603 | 0.292 (inactive) | 0.105 | 1.42 | 0.91 | -0.004 | 0.984 | -0.042 | 0.521 | 0.0671 (inactive) | 1.07 | 0.827 | 1.13 | 0.842 | 1.66 | 1.59 |

Reference: PubChem BioAssay
